T cruzi growth-1 – T. cruzi intracellular proliferation inhibitors, primary screen, cell-based, beta-gal Tulahuen parasites, NIH3T3 host, luminescence. T. cruzi beta-gal in NIH3T3, GalScreen luminescence, 90 h. inhibition, % at 8.34 µM. 77,000 tested, 5.9% active;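 active = mean inhibition above about 93%, with at least 55% of replicates each passing it, limit read from the data, passing the limit was not always enough; inconclusive = only one of those two conditions holds; inactive = neither condition holds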
C diff HTS – C. difficile growth inhibitors, primary screen, HTS; 86,000 tested, 0.25% active; growth activity, negative = inhibition, % at 16 µg/mL (by protocol); Clostridium difficile clinical isolate growth, OD600, 24 h; hits give low values;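 active = mean growth activity at or below -80% and every replicate also at or below -80%; inconclusive = mean at or below -80% but some replicate above -80%; inactive = mean growth activity above -80%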;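 note: 0% = DMSO wells and -100% = levofloxacin 16 µg/mL wells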
Pf Dd2 growth – P. falciparum Dd2 growth inhibitors, primary screen, SYBR Green fluorescence, single dose replicates. AID 1159554, 2015. activity change, % at 10 µM. 94,000 tested, 2.3% active. 72 h; hits give low values; in the data active = activity change below about -80%; inconclusive = no clear call, values can overlap the other calls
T cruzi growth-2 – T. cruzi intracellular proliferation inhibitors, confirmation, cell-based, NIH3T3 host, beta-gal parasite, luminescence, cherry-pick; AID 651739, 2012; 5,600 tested, 72% active; shares compounds with T cruzi growth-1; T. cruzi beta-gal in NIH3T3, GalScreen luminescence, 90 h; inhibition, % at 8.35 µM;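 active = mean replicate inhibition above about 95% and at least 55% of replicates individually reaching it, limit read from the data; inconclusive = only one of the two criteria is met; inactive = neither criterion is met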
T cruzi growth-3 – inhibitors of intracellular T. cruzi replication, confirmation, NIH3T3 host cells, beta-gal parasites, cherry-pick, set 2. shares compounds with T cruzi growth-1. T. cruzi beta-gal in NIH3T3, GalScreen luminescence, 90 h. inhibition, % at 2.09 µM. 5,600 tested, 21% active. AID 651740, 2012;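 active = mean inhibition above about 95%, with at least 55% of replicates also reaching it, limit read from the data; inconclusive = meets just one of the two conditions; inactive = meets neither condition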;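 note: plate controls were neutral control median for no effect and positive control median for full effect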
3T3 cytotox – cytotoxicity in mouse NIH/3T3 fibroblasts, confirmation, cytotoxicity control for T. cruzi proliferation inhibitor project, cell-based, cherry-pick, single point; shares compounds with T cruzi growth-1; NIH/3T3 viability, CellTiter-Glo ATP luminescence, 90 h; cytotoxicity (signal decrease), % at 8.35 µM; 5,600 tested, 14% active;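 active = mean signal decrease across replicates above about 35% based on untreated-well scatter, with enough replicates individually passing, limit read from the data; inconclusive = no rule stated though some were filed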;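 note: 0% = median of neutral control wells and 100% = median of positive control wells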
NIH3T3 tox 2 – NIH/3T3 fibroblast cytotoxicity, confirmation, cytotoxicity control, cell-based, cherry-pick, single point, set 2; 5,600 tested, 56% active; NIH/3T3 viability, CellTiter-Glo ATP luminescence, 90 h; shares compounds with T cruzi growth-1; inhibition, % at 24.9 µM; AID 651744, 2012;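 active = mean loss of cell viability signal at or above a set limit, and enough replicates individually reaching it; inconclusive = meets only the mean limit or only the replicate share; inactive = meets neither condition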;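 note: 0% = median of neutral control wells and 100% = median of positive control wells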
* marks the source's active call; other numbers are inactive results; ? = inconclusive; . = no result given. Only some compounds are listed: those with a hit (about 6.7% of all), similar ones and a draw of the others.

SMILES	T cruzi growth-1	C diff HTS	Pf Dd2 growth	T cruzi growth-2	T cruzi growth-3	3T3 cytotox	NIH3T3 tox 2
CC(C)C#Cc1ccc2c(c1)O[C@H](CN(C)C(=O)C1CCC1)[C@H](C)CN([C@@H](C)CO)S2(=O)=O	67.2	.	-1.1	.	.	.	.
Cc1cccc(-c2ccc([C@H]3[C@@H](CO)N4CCCCN(C(=O)c5ccc6c(c5)OCO6)C[C@H]34)cc2)c1	120.5*	0.0	-33.8	97.9*	105.5*	43.7*	107.2*
C[C@@H]1CN([C@@H](C)CO)C(=O)Cc2cc(NC(=O)NC3CCCCC3)ccc2O[C@H]1CN(C)CC1CCCCC1	65.2	-4.2	-40.0	.	.	.	.
CCCNC(=O)N1C[C@@H](C)[C@H](OC)CN(C)C(=O)c2cc(NS(C)(=O)=O)ccc2OC[C@@H]1C	11.1	-0.4	33.9	.	.	.	.
C[C@H]1CN([C@@H](C)CO)C(=O)c2cc(-c3cccc(F)c3)cnc2O[C@H]1CN(C)Cc1cccc(F)c1	73.7	6.0	-11.4	.	.	.	.
C[C@H](O)C#Cc1ccc2c(c1)O[C@H](CN(C)Cc1ccncc1)[C@@H](C)CN([C@H](C)CO)S2(=O)=O	56.8	3.3	-38.5	.	.	.	.
C[C@H](CO)N1C[C@H](C)[C@@H](CN(C)S(=O)(=O)c2cn(C)cn2)Oc2cc(C#Cc3ccc(F)cc3)ccc2S1(=O)=O	107.3*	1.8	-58.4	96.3*	79.8	18.4	24.9*
COc1ccc(S(=O)(=O)N(C)C[C@@H]2OCCCC[C@H](C)Oc3ccc(NS(=O)(=O)c4ccccc4)cc3C(=O)N([C@H](C)CO)C[C@@H]2C)cc1	66.9	-14.0	.	.	.	.	.
O=C(C[C@@H]1CC[C@@H]2[C@H](COC[C@@H](O)CN2Cc2cccc(Cl)c2)O1)NCC1CCCCC1	125.3*	-2.4	.	?	30.2	7.2	2.7
CC(C)C#Cc1ccc([C@H]2[C@@H](CO)N(C(=O)c3ccccn3)[C@H]2C#N)cc1	97.3*	2.4	-45.4	97.8*	79.5	15.0	15.9
CN1CCCCN2[C@@H](CO)[C@@H](c3ccc(C#Cc4ccccc4F)cc3)[C@@H]2C1	93.2	9.6	-47.0	.	.	.	.
C[C@@H]1CN([C@H](C)CO)C(=O)Cc2cc(NC(=O)C3CCCCC3)ccc2O[C@@H]1CN(C)Cc1ccc(-c2ccccc2)cc1	46.6	-6.3	-17.1	.	.	.	.
Cc1ccccc1-c1ccc([C@H]2[C@H]3CN(C(=O)Nc4ccc(F)cc4)CCCCN3[C@H]2CO)cc1	100.7*	17.2	-32.3	111.2*	56.4	25.1	75.6*
C[C@@H]1CCCCO[C@@H](CN(C)C(=O)Nc2ccccc2)[C@H](C)CN([C@@H](C)CO)C(=O)c2cc(NS(=O)(=O)c3ccc(Cl)cc3)ccc2O1	?	1.3	-17.3	108.2*	66.7	2.9	4.4
COc1ccc(-c2ccc([C@H]3[C@@H](C#N)N(C(=O)C4CC4)[C@@H]3CO)cc2)cc1	105.6*	-2.3	-33.3	61.0	55.6	-7.2	37.3*
C[C@@H]1CCCCO[C@H](CN(C)Cc2ccc(C(F)(F)F)cc2)[C@H](C)CN([C@H](C)CO)C(=O)c2cc(NC(=O)Nc3ccc4c(c3)OCO4)ccc2O1	90.4	.	-71.8	.	.	.	.
COc1ccc(S(=O)(=O)N(C)C[C@H]2Oc3ccc(NC(=O)Cn4cnnn4)cc3CC(=O)N([C@@H](C)CO)C[C@@H]2C)cc1	8.4	-3.2	-23.7	.	.	.	.
C[C@@H]1CN([C@@H](C)CO)C(=O)c2cc(NC(=O)C3CC3)ccc2O[C@H]1CN(C)Cc1ccc(-c2ccccc2)cc1	61.3	-7.5	-51.0	.	.	.	.
C[C@H]1CN([C@@H](C)CO)S(=O)(=O)c2ccc(-c3ccccc3)cc2O[C@@H]1CN(C)Cc1ccccc1	80.2	37.9	-58.4	.	.	.	.
O=C(C[C@@H]1CC[C@H]2[C@@H](COC[C@H](O)CN2Cc2ccc(Oc3ccccc3)cc2)O1)N1CCN(c2ccccc2)CC1	129.8*	6.7	-72.7	102.3*	62.4	38.1*	100.5*
CCCN(C)C[C@H]1Oc2cc(C#C[C@H](C)O)ccc2S(=O)(=O)N([C@@H](C)CO)C[C@H]1C	1.5	-0.5	-31.1	.	.	.	.
COc1ccccc1C#Cc1ccc([C@H]2[C@@H](CO)N3CCCCN(C(=O)C4CCCC4)C[C@H]23)cc1	91.6	4.3	-29.9	.	.	.	.
C[C@H]1CN([C@@H](C)CO)C(=O)c2cc(C3=CCCC3)cnc2O[C@@H]1CN(C)C(=O)Nc1ccc(F)cc1	.	-13.3	-73.9	.	.	.	.
CCCNC(=O)N(C)C[C@@H]1Oc2cc(-c3ccc(C)cc3)ccc2S(=O)(=O)N([C@H](C)CO)C[C@@H]1C	10.6	0.5	-26.0	.	.	.	.
C[C@@H]1CCCCO[C@H](CN(C)C(=O)CCCN(C)C)[C@H](C)CN([C@@H](C)CO)C(=O)c2cc(NS(=O)(=O)c3cccs3)ccc2O1	9.0	12.7	53.3	.	.	.	.
SMILES	T cruzi growth-1	C diff HTS	Pf Dd2 growth	T cruzi growth-2	T cruzi growth-3	3T3 cytotox	NIH3T3 tox 2
CCC(=O)N1CCCCN2[C@H](CO)[C@H](c3ccc(-c4ccc(F)cc4)cc3)[C@@H]2C1	105.8*	-7.7	28.1	78.1	-14.4	26.0	53.5*
C[C@H]1CCCCO[C@H](CN(C)C(=O)Nc2ccc3c(c2)OCO3)[C@@H](C)CN([C@@H](C)CO)C(=O)c2cc(NC(=O)Nc3ccc(F)cc3)ccc2O1	72.4	-2.8	-65.3	.	.	.	.
C[C@H]1CN([C@@H](C)CO)S(=O)(=O)c2ccc(-c3ccc(F)cc3)cc2O[C@H]1CN(C)C(=O)Nc1ccc(F)cc1	120.3*	.	-24.5	100.9*	80.9	62.1*	76.3*
C[C@H](CO)N1C[C@H](C)[C@@H](CN(C)Cc2ccccc2F)Oc2cc(C#CCN(C)C)ccc2S1(=O)=O	104.8*	-4.0	-59.8	104.9*	66.5	55.2*	104.3*
C[C@H]1CN([C@@H](C)CO)C(=O)c2cc(NC(=O)Cc3cn(C)c4ccccc34)ccc2O[C@@H]1CN(C)Cc1ccc(C(F)(F)F)cc1	93.1	6.4	-41.1	.	.	.	.
O=C(Nc1ccccc1)N1CCCCN2[C@H](CO)[C@@H](c3ccc(-c4ccccc4)cc3)[C@@H]2C1	?	21.3	-28.5	109.4*	93.7	-8.0	103.9*
C/C=C/c1ccc2c(c1)O[C@H](CN(C)C(=O)c1ccc3c(c1)OCO3)[C@H](C)CN([C@@H](C)CO)S2(=O)=O	77.0	-4.1	-9.2	.	.	.	.
O=C(Nc1ccccc1)N1C[C@@H]2[C@H](c3ccccc31)[C@@H](CO)N2Cc1ccccc1Cl	28.5	3.3	-15.6	.	.	.	.
CN(C)CCCNC(=O)[C@H]1[C@H](CO)[C@H]2Cn3c(ccc(-c4cccc(F)c4)c3=O)[C@@H]1N2	.	-1.0	39.6	.	.	.	.
O=S(=O)(c1ccc(F)cc1)N1CCCCN2[C@H](CO)[C@H](c3ccc(C#CC4CC4)cc3)[C@@H]2C1	100.2	11.8	-9.6	.	.	.	.
CCCC#Cc1ccc([C@@H]2[C@@H](CO)N3CCCCN(S(=O)(=O)Cc4ccccc4)C[C@@H]23)cc1	83.8	33.8	-14.1	.	.	.	.
C[C@H]1CN([C@@H](C)CO)C(=O)c2cc(C#Cc3ccccc3F)cnc2O[C@@H]1CN(C)C(=O)Cc1cccnc1	.	-5.1	-49.2	.	.	.	.
